In the library only some 3.3% were active in any assay of this set; here they are far more common.
MazEF act = MazEF (E. coli) toxin RNase activation. 350,000 compounds, 0.32% hits. P0AE70. activation, % at 20 µM. FAM/BHQ RNA-DNA oligo cleavage fluorescence, 5 h; in the data active = activation above about 50%
BoNT A protease = inhibitors of Botulinum neurotoxin A light chain protease; 360,000 compounds, 0.17% hits; inhibition, % at 10 µM; multiplex microsphere protease substrate cleavage, flow cytometry; AID 588499; also: plate controls were buffer without enzyme for full effect and enzyme alone for no effect
BoNT F protease = inhibitors of Botulinum neurotoxin F light chain protease | Multiplex microsphere protease cleavage assay, flow cytometry | inhibition, % at 10 µM | 360,000 compounds, 0.22% hits | AID 588497; in the data active = inhibition above about 35%, passing the limit was not always enough; inconclusive = no clear call, values can overlap the other calls; also: plate controls were buffer without enzyme for full effect and enzyme alone for no effect
Anthrax LF inh2 = anthrax lethal factor protease inhibition. P15917. multiplex microsphere protease cleavage assay, LF. inhibition, % at 10 µM. 360,000 compounds, 0.12% hits. AID 588501; also: plate controls were buffer without enzyme for full effect and enzyme alone for no effect
Target sequence (P15917 whole entry, looked up): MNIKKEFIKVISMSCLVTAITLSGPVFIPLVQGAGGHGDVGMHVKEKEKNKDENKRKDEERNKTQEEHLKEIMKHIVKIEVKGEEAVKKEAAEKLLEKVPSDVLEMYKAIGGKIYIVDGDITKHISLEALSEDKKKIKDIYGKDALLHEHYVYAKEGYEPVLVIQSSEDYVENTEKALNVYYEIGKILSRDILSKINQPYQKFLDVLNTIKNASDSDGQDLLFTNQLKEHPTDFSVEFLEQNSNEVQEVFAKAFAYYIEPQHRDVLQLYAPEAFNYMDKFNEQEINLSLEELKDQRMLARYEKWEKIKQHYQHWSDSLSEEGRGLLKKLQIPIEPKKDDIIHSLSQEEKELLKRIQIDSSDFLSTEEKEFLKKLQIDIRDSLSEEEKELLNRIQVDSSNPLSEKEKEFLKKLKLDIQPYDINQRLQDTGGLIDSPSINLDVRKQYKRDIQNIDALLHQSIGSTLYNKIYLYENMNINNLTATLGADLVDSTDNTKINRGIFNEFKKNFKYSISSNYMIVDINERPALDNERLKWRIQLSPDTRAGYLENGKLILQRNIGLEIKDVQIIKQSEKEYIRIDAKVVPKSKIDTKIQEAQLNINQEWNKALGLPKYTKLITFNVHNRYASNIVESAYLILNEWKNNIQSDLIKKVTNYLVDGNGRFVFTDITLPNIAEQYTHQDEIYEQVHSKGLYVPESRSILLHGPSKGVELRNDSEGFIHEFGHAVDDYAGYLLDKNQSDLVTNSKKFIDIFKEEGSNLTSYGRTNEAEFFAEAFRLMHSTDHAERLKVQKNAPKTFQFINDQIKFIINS
Bead autofluor = compound fluorescence in toxin protease inhibitor counterscreen; fluorescence intensity (concentration not given with the values); compound autofluorescence counterscreen, microsphere flow cytometry; active compounds read high; 360,000 compounds, 3.1% hits; in the data active = fluorescence intensity above about 16000; inconclusive = no clear call, values can overlap the other calls
SSB-PriA inh = inhibitors of Klebsiella pneumoniae PriA binding to SSB C-terminal tail; AlphaScreen SSBct-PriA binding, biotinylated peptide; inhibition, % at 33 µM; 430,000 compounds, 0.6% hits; in the data active = inhibition mostly above about 37%, no sharp cut-off; inactive = mostly below about 20%;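 also: plate controls were negative control peptide for no effect and reference peptide for full effect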
* = called active by the depositor; u = inconclusive; x = not tested or not shown. Rule as the data show it, unless noted: active = inhibition above about 30%; inconclusive = no clear call, values can overlap the other calls; inactive = below that.

SMILES	MazEF act	BoNT A protease	BoNT F protease	Anthrax LF inh2	Bead autofluor	SSB-PriA inh
O=C(NCc1ccccc1)N1CCn2c(nc3ccccc32)C1	-7	2	0	-3	19281*	-5
Cc1ccc(C(=O)NC(Nc2ccc(S(=O)(=O)Nc3nc(C)cc(C)n3)cc2)C(Cl)(Cl)Cl)cc1 (centres undefined)	x	x	x	x	x	14
O=C(Cn1c(=O)oc2cc(S(=O)(=O)N3CCCC3)ccc21)NCc1ccc(F)cc1	-19	0	-1	-3	6277	104*
COc1ccc(-c2csc(NC(=O)c3ccoc3C)n2)cc1	0	0	1	-2	3209	-4
Cc1cc(CN2CCC(CNS(=O)(=O)c3cccc(C(F)(F)F)c3)CC2)c(C)o1	x	x	x	x	x	9
N#Cc1nc(-c2cccs2)oc1NCc1ccc2c(c1)OCO2	7	2	14	-8	3291	48*
Cc1ccc(C)c(OCC(=O)Nc2cccc(S(=O)(=O)NC3=NCCCCC3)c2)c1	-1	2	1	1	3908	49*
CC(=O)Nc1cccc(C(=O)OC(C(=O)c2ccc(C)cc2)c2ccccc2)c1 (centres undefined)	7	-2	14	-16	u	-5
CCC(=O)N1CCc2cc(OC)c(OC)cc2C1COc1ccc(C(=O)OC)cc1 (centres undefined)	-1	-2	-3	-1	21370*	-6
O=C(NCCC(c1ccccc1)c1ccccc1)c1ncccn1	x	x	x	x	x	-6
Cc1ccc(-c2nnc(CSc3nc4cc5c(cc4cc3C)OCO5)o2)cc1	437*	0	-1	4	9192	-10
Cc1ccc(N2CC(NC(=O)NCCCn3ccnc3)CC2=O)cc1C (centres undefined)	x	x	x	x	x	51*
COc1ccc(C)c2sc(N(CCN3CCOCC3)C(=O)c3ccn(C)n3)nc12	x	x	x	x	x	-4
O=C(Nc1ccc(Cl)cc1)N(CCCN1CCOCC1)Cc1cccs1	0	0	1	0	5765	-16
O=C(CSCc1ccccc1)Nc1ccn2nccc2c1	x	x	x	x	x	-5
O=C(c1cccc(C(F)(F)F)c1)N1CCC(O)(CS(=O)(=O)Cc2ccccc2)CC1	-5	0	1	-2	4383	-10
CCC(=O)N(C1=C(NC)C(=O)c2ccccc2C1=O)C(C)C	4	0	-5	0	2348	6
COc1ccc(C2=NOC(C(=O)NC3CCCCC3)C2)cc1OC (centres undefined)	-3	0	3	-2	23218*	-6
CCCOc1c(OC)cccc1C1CC(=O)Nc2cc(OC)c(OC)c(OC)c21 (centres undefined)	-1	-2	-10	4	3981	-1
COc1ccc(C2CC(=O)N3CN(Cc4ccco4)CSC3=C2C#N)cc1 (centres undefined)	-13	u	2	1	20177*	-2
CN1CC(c2ccccc2Cl)C2(COc3ccccc3C2=O)C12C(=O)Nc1ccccc12 (centres undefined)	3	0	-1	0	20126*	12
C=CCN=c1scc(-c2ccc(F)cc2)n1N=Cc1ccccn1	x	x	x	x	x	24
CC(C)c1nnc(C2CCN(C(=O)c3cn(C)nn3)CC2)o1	x	x	x	x	x	-14
O=C(CSCc1ccccc1)N1CC(c2nc(-c3ccco3)no2)C1	x	x	x	x	x	-17
Cc1nnc(NC(=O)CSCc2ccccc2)s1	7	-1	-12	-8	6166	-11
SMILES	MazEF act	BoNT A protease	BoNT F protease	Anthrax LF inh2	Bead autofluor	SSB-PriA inh
OCCN1CCN(CC(O)COc2ccc3c(c2)OCO3)CC1 (centres undefined)	2	0	-10	-1	2759	5
Nc1nnc(SCc2ccccc2)n1-c1ccccc1	2	u	9	-13	17516*	-1
CCCC(=O)NC(Nc1cccc2cccnc12)C(Cl)(Cl)Cl (centres undefined)	x	x	x	x	x	35
COC(=O)CN(C#N)c1nc(OC)nc(N(C)C)n1	1	-2	-1	-1	17155*	-7
CCOC(=O)c1c(NC(=S)Nc2ccccc2)sc2c1CCN(CC)C2	51*	18	2	31*	9132	-8
CCCOP(=O)(c1ccc(N(C)C)cc1)C(O)c1cccnc1 (centres undefined)	-13	-1	-4	-1	19815*	2
CC(C(=O)NC1CCCC1)N(C(=O)Cn1nnc(-c2ccc(F)cc2)n1)c1ccccc1F (centres undefined)	-1	1	5	-3	4115	-5
COC(=O)c1cc(OC)c(OC)cc1NC(=O)c1ccc2c(c1)OCCO2	x	x	x	x	x	-3
CN1CCC(OC(=O)c2cccc(Br)c2)CC1	-4	3	3	0	21018*	-14
CCn1c(=O)cc(NC2=NCC(C)CN2c2cccc(Cl)c2)n(C)c1=O (centres undefined)	4	u	2	-8	19894*	-5

High-throughput results deposited in PubChem by several laboratories.
